From the antibiotic and cytotoxicity screens of Wong et al. (2023)
About 3,300 (8.5%) of roughly 39,000 compounds were called active. The sample as a whole holds a higher share of actives than the screen did.

These compounds were tested on HepG2 (assay: cytotoxicity call (relative viability < 0.9)). Details: 10 µM.

SMILES | cytotoxicity call
COc1ccccc1C#Cc1cnc2c(c1)C(=O)N([C@H](C)CO)C[C@@H](C)[C@@H](CN(C)C(=O)CC1CC1)O2 | inactive
C[C@@H]1CCCCO[C@@H](CN(C)C(=O)NC2CCCCC2)[C@@H](C)CN([C@@H](C)CO)C(=O)c2cc(NS(=O)(=O)c3ccc(Cl)cc3)ccc2O1 | inactive
C[C@@H]1CCCCO[C@@H](CN(C)C(=O)NC2CCCCC2)[C@H](C)CN([C@H](C)CO)C(=O)c2cc(NC(=O)C3CCCCC3)ccc2O1 | inactive
C[C@@H]1CN([C@H](C)CO)C(=O)c2cc(C3=CCCC3)cnc2O[C@H]1CN(C)C(=O)Nc1ccc(C(F)(F)F)cc1 | inactive
C[C@H](CO)N1C[C@H](C)[C@H](CN(C)C(=O)Nc2ccc(F)cc2)OCCCC[C@H](C)Oc2ccc(NC(=O)c3ccccc3)cc2C1=O | inactive
O=C(C[C@H]1C=C[C@@H](NC(=O)Cc2ccccn2)[C@H](CO)O1)NCCCN1CCOCC1 | inactive
Cc1ccc(S(=O)(=O)Nc2cccc3c2O[C@@H](CN(C)S(=O)(=O)c2ccc(F)cc2)[C@H](C)CN([C@H](C)CO)C3=O)cc1 | inactive
C[C@@H]1CN([C@@H](C)CO)S(=O)(=O)c2ccc(Br)cc2O[C@@H]1CN(C)CC1CCOCC1 | inactive
Cc1ccc(S(=O)(=O)Nc2ccc3c(c2)C(=O)N([C@H](C)CO)C[C@@H](C)[C@H](CN(C)C(=O)Nc2ccccc2)OCCCC[C@@H](C)O3)cc1 | inactive
CCCC(=O)Nc1ccc2c(c1)C(=O)N(C)C[C@@H](OC)[C@H](C)CN(S(=O)(=O)c1cn(C)cn1)[C@H](C)CO2 | inactive
C[C@@H]1CN([C@@H](C)CO)C(=O)CCCn2cc(nn2)CO[C@H]1CN(C)C(=O)Nc1ccnc(N2CCOCC2)c1 | inactive
COc1ccccc1S(=O)(=O)N(C)C[C@@H]1Oc2cc(C#CCC(C)C)ccc2S(=O)(=O)N([C@H](C)CO)C[C@H]1C | inactive
COc1ccc(NC(=O)Nc2ccc3c(c2)CC(=O)N([C@H](C)CO)C[C@@H](C)[C@H](CN(C)Cc2ccc(-c4ccccc4)cc2)O3)cc1 | inactive
COc1ccc(NC(=O)Nc2ccc3c(c2)C(=O)N([C@@H](C)CO)C[C@@H](C)[C@H](CN(C)Cc2ccccc2)OCCCC[C@@H](C)O3)cc1 | inactive
CN(C)CCCC[C@@H]1NC(=O)[C@H]2C[C@@H](C(=O)NCCCCCNC(=O)CS)[C@@H](c3ccc(O)cc3)N2C1=O | inactive
C[C@@H]1CN([C@@H](C)CO)S(=O)(=O)c2ccc(-c3cccnc3)cc2O[C@@H]1CN(C)C(=O)c1ccc2c(c1)OCO2 | inactive
COc1ccc(S(=O)(=O)N(C)C[C@H]2Oc3c(NS(=O)(=O)c4ccc(C)cc4)cccc3C(=O)N([C@@H](C)CO)C[C@@H]2C)cc1 | inactive
C[C@H]1CN([C@@H](C)CO)S(=O)(=O)c2ccc(Br)cc2O[C@H]1CN(C)C(=O)Cc1ccncc1 | inactive
C[C@H]1CN([C@@H](C)CO)C(=O)Cc2cc(NC(=O)NC3CCCCC3)ccc2O[C@H]1CN(C)Cc1ccc(C(F)(F)F)cc1 | active
NC1CCN(C(=O)c2c[nH]c3ccccc23)CC1 | inactive
C[C@@H]1CN([C@H](C)CO)C(=O)c2cc(NC(=O)Nc3ccc(F)cc3)ccc2O[C@@H](C)CCCCO[C@@H]1CN(C)S(=O)(=O)c1ccc(Cl)cc1 | inactive
C[C@H](CO)N1C[C@H](C)[C@@H](CN(C)Cc2ccncc2)OCCCC[C@H](C)Oc2ccc(NC(=O)C3CCCCC3)cc2C1=O | inactive

SMILES | cytotoxicity call
CNS(=O)(=O)c1ccc(Cl)c(C(N)=O)c1 | inactive
Cc1noc(C)c1NC(=O)Nc1ccc2c(c1)C(=O)N([C@@H](C)CO)C[C@@H](C)[C@@H](CN(C)S(C)(=O)=O)O2 | inactive
C[C@H]1CCCCO[C@H](CN(C)C(=O)C2CCCCC2)[C@@H](C)CN([C@@H](C)CO)C(=O)c2cc(NS(=O)(=O)c3ccc(F)cc3)ccc2O1 | inactive
COc1ccc(S(=O)(=O)Nc2ccc3c(c2)C(=O)N([C@@H](C)CO)C[C@H](C)[C@@H](CN(C)Cc2ccc(Oc4ccccc4)cc2)O3)cc1 | inactive
COc1ccc(S(=O)(=O)N(C)C[C@H]2Oc3ccc(NS(=O)(=O)c4c(C)noc4C)cc3C(=O)N([C@H](C)CO)C[C@H]2C)cc1 | inactive
CC(=O)OC[C@H]1O[C@@H](n2ccc(=O)[nH]c2=O)[C@H](OC(C)=O)[C@@H]1OC(C)=O | inactive
C[C@H]1CN([C@@H](C)CO)C(=O)Cc2cc(NC(=O)c3ccncc3)ccc2O[C@@H]1CN(C)Cc1ccncc1 | inactive
C[C@@H]1CN([C@H](C)CO)C(=O)c2cc(NC(=O)Nc3ccccc3)ccc2O[C@@H](C)CCCCO[C@@H]1CN(C)Cc1ccc(C(F)(F)F)cc1 | active
C[C@@H]1CN([C@H](C)CO)C(=O)c2cc(NS(=O)(=O)c3ccc(Cl)cc3)ccc2O[C@@H](C)CCCCO[C@H]1CN(C)C(=O)Nc1ccc2c(c1)OCO2 | inactive
C[C@H](CO)N1C[C@H](C)[C@H](CN(C)C(=O)Nc2ccc(C(F)(F)F)cc2)Oc2c(NC(=O)c3ccc(-c4nccs4)cc3)cccc2C1=O | inactive
C[C@H]1CN([C@@H](C)CO)C(=O)c2cccc(NC(=O)c3ccncc3)c2O[C@@H]1CN(C)Cc1ccc(C(=O)O)cc1 | inactive
CC(C)NC(=O)Nc1ccc2c(c1)C(=O)N([C@H](C)CO)C[C@H](C)[C@@H](CN(C)Cc1ccccc1)OCCCC[C@H](C)O2 | inactive
COc1ccc(NC(=O)Nc2ccc3c(c2)CC(=O)N([C@@H](C)CO)C[C@@H](C)[C@@H](CN(C)Cc2ccc(-c4ccccc4)cc2)O3)cc1 | active
Cc1ccc(S(=O)(=O)Nc2ccc3c(c2)C(=O)N(C)[C@H]2CC[C@@H](CC(=O)NCCc4ccncc4)O[C@@H]2CO3)cc1 | inactive
COc1ccccc1-c1cnc2c(c1)C(=O)N([C@@H](C)CO)C[C@@H](C)[C@@H](CN(C)C(=O)c1cccnc1)O2 | inactive
C[C@@H]1CCCCO[C@H](CN(C)C(=O)CCC(F)(F)F)[C@H](C)CN([C@@H](C)CO)C(=O)c2cc(NS(=O)(=O)c3ccccc3)ccc2O1 | inactive
COc1ccc(NC(=O)Nc2ccc3c(c2)C(=O)N([C@H](C)CO)C[C@H](C)[C@@H](CN(C)Cc2ccc(C(F)(F)F)cc2)OCCCC[C@H](C)O3)cc1 | inactive
COc1ccc(CN(C)C[C@H]2OCCCC[C@H](C)Oc3ccc(NS(=O)(=O)c4ccc(F)cc4)cc3C(=O)N([C@@H](C)CO)C[C@H]2C)cc1 | active
C[C@@H]1CC[C@@]2(OC1)O[C@H]1C[C@H]3[C@H]4CC=C5C[C@@H](O[C@@H]6O[C@H](CO)[C@@H](O[C@@H]7O[C@@H](C)[C@H](O)[C@@H](O)[C@H]7O[C@@H]7O[C@@H](C)[C@H](O)[C@@H](O)[C@H]7O)[C@H](O)[C@H]6O)CC[C@]5(C)[C@@H]4CC[C@]3(C)[C@H]1[C@@H]2C | active
Cc1ccc(S(=O)(=O)N(C)C[C@H]2Oc3c(NC(=O)Nc4cccc5ccccc45)cccc3C(=O)N([C@@H](C)CO)C[C@H]2C)cc1 | inactive
C[C@H](CO)N1C[C@H](C)[C@H](CN(C)C(=O)c2ccc(N3CCN(C)CC3)cc2)OCc2cnnn2CCCC1=O | inactive
C[C@@H]1CCCCO[C@@H](CN(C)C(=O)c2ccccc2)[C@@H](C)CN([C@H](C)CO)C(=O)c2cc(NC(=O)CCC(F)(F)F)ccc2O1 | inactive

SMILES | cytotoxicity call
COc1ccc(S(=O)(=O)N(C)C[C@@H]2Oc3ccc(NS(C)(=O)=O)cc3CC(=O)N([C@H](C)CO)C[C@@H]2C)cc1 | inactive
C[C@H]1CN([C@@H](C)CO)C(=O)Cc2cc(NC(=O)CCCCCC(=O)Nc3ccccc3N)ccc2O[C@@H]1CN(C)Cc1ccc(Oc2ccccc2)cc1 | inactive
O=C(O)[C@@H]1CCCCN1 | inactive
COc1ccc(cc1)S(=O)(=O)N1C[C@]2(C1)CN([C@@H](CO)c1c2c2ccc(cc2n1C)OC)C(=O)CN(C)C | inactive
COc1ccccc1OCC(O)CN1CCN(CC(=O)Nc2c(C)cccc2C)CC1.Cl.Cl (stereo unspecified) | inactive
CC(C)NC(=O)N(C)C[C@H]1Oc2ccc(NS(=O)(=O)c3ccc(Cl)cc3)cc2CC(=O)N([C@H](C)CO)C[C@H]1C | inactive
C[C@@H]1CN([C@H](C)CO)C(=O)c2cccc(NS(=O)(=O)c3ccc(F)cc3)c2O[C@@H]1CN(C)Cc1ccc(Cl)c(Cl)c1 | inactive
CC(=O)Nc1ccc(OC(C)=O)cc1 | inactive
C[C@@H]1CCCCO[C@@H](CN(C)Cc2ccc(Cl)c(Cl)c2)[C@@H](C)CN([C@@H](C)CO)C(=O)c2cc(NC(=O)NC3CCCCC3)ccc2O1 | active
C[C@@H]1CN([C@H](C)CO)C(=O)Cc2cc(NC(=O)Nc3ccc(C(F)(F)F)cc3)ccc2O[C@H]1CN(C)Cc1ccncc1 | inactive
C[C@@H]1CCCCO[C@H](CN(C)S(=O)(=O)c2cccs2)[C@H](C)CN([C@@H](C)CO)C(=O)c2cc(NC(=O)Nc3ccc(C(F)(F)F)cc3)ccc2O1 | active
C[C@@H]1CCCCO[C@H](CN(C)S(=O)(=O)c2ccc(Cl)cc2)[C@H](C)CN([C@@H](C)CO)C(=O)c2cc(NS(=O)(=O)c3ccc(F)cc3)ccc2O1 | active
Cc1ccc(S(=O)(=O)Nc2ccc3c(c2)C(=O)N([C@H](C)CO)C[C@@H](C)[C@H](CN(C)C(=O)Nc2cccc4ccccc24)O3)cc1 | active
O=C(O)c1cc2cc(F)ccc2s1 | inactive
C[C@@H]1CN([C@H](C)CO)C(=O)c2cc(NC(=O)Cc3cn(C)c4ccccc34)ccc2O[C@@H]1CN(C)Cc1ccc(Oc2ccccc2)cc1 | inactive
O=C(C[C@@H]1C[C@@H]2c3cc(NS(=O)(=O)c4ccc(F)cc4)ccc3O[C@@H]2[C@@H](CO)O1)NCc1ccc(Oc2ccccc2)cc1 | inactive
Cc1cc(Oc2ccnc3cc(Cl)ccc23)ccc1Cl | inactive
C[C@@H]1CN([C@@H](C)CO)C(=O)c2cc(NC(=O)Nc3ccc(C(F)(F)F)cc3)ccc2O[C@@H](C)CCCCO[C@H]1CN(C)Cc1ccc2c(c1)OCO2 | active
CSc1nn(C)c2cnn(C)c(=O)c12 | inactive
CN1C(=O)c2cc(NC(=O)Nc3ccccc3F)ccc2OC[C@H]2O[C@H](CC(=O)NCc3ccc(-c4ccccc4)cc3)CC[C@H]21 | inactive
C[C@@H]1CN([C@@H](C)CO)C(=O)c2cc(NC(=O)Nc3ccc(F)cc3)ccc2O[C@@H](C)CCCCO[C@H]1CN(C)S(=O)(=O)c1cccs1 | active
Cc1ccc(Nc2ncc3c(n2)N(C)C(=O)N(c2cc(NC(=O)c4cccc(C(F)(F)F)c4)ccc2C)C3)cn1 | active
